Experimental data reported in PubChem BioAssay AID1159506 (National Center for Advancing Translational Sciences (NCATS), 2015).
In all, about 59,000 sequences were measured (the read-out: median about -0.00055, lowest 2% from about -2 on). The entries come from a sample that favours the lowest values as a whole.

Assay: Identification of proteins required for the processing of the EWS-FLI1 nascent transcript;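 note: robust z of luciferase light less the median z of siRNAs with the same seed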
Details: TC32 Ewing sarcoma NR0B1-luc vs CMV-luc (EWS-FLI1 target promoter against control promoter), 48 h; screened at 20 nM (by protocol)
Method in brief: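 Genome-wide siRNA screen (Ambion v4.1, three siRNAs per gene, 20 nM final, RNAiMax) in Ewing sarcoma TC32 cells carrying NR0B1-promoter or CMV-promoter luciferase; OneGlo luciferase read 48 h post-transfection. Data normalized, z-score-MAD transformed and seed-adjusted.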

Going from UCUAGAUCACCAAACAUCA against OR1N1 to AGACAUAACACCUUCUUCA against RPL10A, the seed-corrected z-score falls from 0.571 to -2.86.

Going from ACACCAGUGAUUACUGUGC against FLJ44635 to UUGGUGAAUAGUCUCUUUC against RPS2P45, the seed-corrected z-score falls from -0.245 to -0.275.

Going from UCUUCACGCAGUAUCUUUC against SLC25A13 to UCUUCUUUAGUCUUCCUGC against STMND1, the seed-corrected z-score falls from 1.22 to -1.04.

Compared with UGCUCGAAAACAACCUUCU against TPI1, ACAUCUAUCACAUCUAAGG against ZC3H13 is lower in seed-corrected z-score: 0.853 for the first, 0.428 for the second.

Compared with UAUUUUGCAAUAUCUUCUC against SLU7, AUCGUCAUAUCUACCAUUG against USP34 is lower in seed-corrected z-score: -0.229 for the first, -1.15 for the second.

First: UGUUUGAUGACAAGGGUUG against POLE2
Second: AAAGUGUCUAGCCCUAUGG against MESP1
The seed-corrected z-score of the first is lower: -2.32 for the first, 0.768 for the second.

Compared with “AAUUCCAUGAGGGCCUUCC against CDKN2AIPNLP1”, UUCGGCACCAUUCACAGAG against FAM57A is higher in seed-corrected z-score: -2.53 for the first, 0.0703 for the second.

Compared with UGUUGACAAACCAUCUUUC against PDPN, UUCAAAAACCACGAUGUUG against CLDN8 is higher in seed-corrected z-score: 0.381 for the first, 0.491 for the second.

First: UGUUGUAGCACUUGGCUUU against IFITM5
Second: AUAUCGAACAGUUUGGUAC against CTDNEP1
The seed-corrected z-score of the first is lower: -3.59 for the first, 0.928 for the second.

Going from AUCCGGAUCAUCGAGUCUG against ATP1B4 to UUAAAUGUAAGCAGGUUUC against CYTL1, the seed-corrected z-score rises from -0.782 to 0.276.

Going from AUUGAGGUAGGAGCCGUCG against FGFRL1 to UUCAUUGCGAUUAGCCUGC against ANXA13, the seed-corrected z-score rises from -2.32 to -0.522.

Going from UACUAGAGCAGUGUCUGAG against DNPH1 to UUCUCGUUGAUGCGGCUCC against ASB1, the seed-corrected z-score falls from 0.502 to -2.16.

First: UUGUUUUCACUUCCAAUGC against FCAMR
Second: UCACGGUCAUCAUCUAGGG against FOPNL
The seed-corrected z-score of the first is higher: -0.0643 for the first, -2.56 for the second.

Going from UUGUCUAGAAGAAUUGUCG against TTC3 to UUAGGGACGAUGUCCACGG against RSPH6A, the seed-corrected z-score falls from -0.75 to -0.977.

First: UCUGGUUCAGCAUGAGCUG against SYT8
Second: UAUAACUUGUCGGAAACGC against NPIPB3
The seed-corrected z-score of the first is lower: -2.2 for the first, 0.406 for the second.

First: UCAAGUCCGACUUGGAGCG against FAM110A
Second: AGUCUGAAUACCAUCCUUC against GATA1
The seed-corrected z-score of the first is higher: -0.0203 for the first, -0.386 for the second.

Going from AACAUAGCUAAAAUGAUCC against CLMN to ACUGAGCUCAUUCUUGUCC against HSF1, the seed-corrected z-score rises from -2.28 to -0.661.

First: UUUACAGCUGAUGAUAUGG against RWDD4
Second: UUCGAUAGUAACAAAGUUC against PCDH9
The seed-corrected z-score of the first is higher: -0.249 for the first, -2.03 for the second.

Going from AAAGUCUCCAGUUAAUAGC against MRPL46 to UAGUGCACCACGCAGGUCU against FKBP1A, the seed-corrected z-score falls from 1.41 to 0.92.

First: UUACGGACAUCCGAUCUUC against DPYS
Second: UCAUAGUCCGCGAUCACCU against EDF1
The seed-corrected z-score of the first is higher: -0.0377 for the first, -0.388 for the second.

Compared with UAUCCAGUACGUGAGGCCC against LRP5L, UUGGUUGUCAGAGUAGGUG against HSPA1L is lower in seed-corrected z-score: -1.82 for the first, -2.39 for the second.

Compared with UUUCCCAUCCUUAAAGAGC against PTGS1, AAUCUAACUGCAUUCGUUG against RSBN1L is higher in seed-corrected z-score: -0.201 for the first, 0.409 for the second.

Going from UUGUGAGCCGACAGGAUGC against PYCR2 to AAAACAUACAUUGACUUGC against LINC01098, the seed-corrected z-score rises from -0.604 to -0.153.

Compared with UGAGUUUCCGUACCACACC against PRDM12, UAUUCCCUAAUAAAGCAGG against ZMYM5 is higher in seed-corrected z-score: -2.92 for the first, 0.289 for the second.

First: UUCUUCAACCUUGAGGCGG against SNAPC5
Second: UGAUGUCUACAAUAUCACC against RPL21
The seed-corrected z-score of the first is higher: 0.755 for the first, -2.69 for the second.

Going from UGGGUGAUAAGAAAAACAG against CD40LG to AAAGCAAAUAGUAUGGUUC against ATG5, the seed-corrected z-score rises from -0.837 to 0.522.

First: UGGACUCCUACAUUACUGC against EFCAB13
Second: AAAGGUACUCUUGGGCAGG against EEF1G
The seed-corrected z-score of the first is higher: 0.0128 for the first, -0.242 for the second.

First: UUAGGUAAUACACUAUUUG against THAP2
Second: UCCCAGACUUUGACCAUGC against WDR38
The seed-corrected z-score of the first is higher: 0.091 for the first, -2 for the second.

Compared with UCUUGUGGAUGUAAUAUGC against SIMC1, UUCUUCUACAGGCUUGAGG against SMNDC1 is lower in seed-corrected z-score: -0.283 for the first, -0.35 for the second.

Compared with UGAGUUUGAACCCAAAAGU against IGFL4, UCUGUAGUCAGUUUGGUUG against LDB1 is lower in seed-corrected z-score: 1.44 for the first, -0.7 for the second.

Going from UCAUCUUCUCCAACUUUUC against GINS2 to AAGCUUGUAAGUAUAGACG against SF3B3, the seed-corrected z-score falls from 0.362 to -2.14.

Compared with AUAGAAAACACCAAGAUUA against TMEM63A, AUAUGACCUACUACCAUCC against LURAP1 is higher in seed-corrected z-score: 0.279 for the first, 0.3 for the second.

First: ACAUGAUCAACUGGUAGUC against TTBK1
Second: UAAGGUAAGAGCCUGUGCU against ZNF177
The seed-corrected z-score of the first is lower: -4.16 for the first, 0.0512 for the second.

First: AAAAGUAUCAGCAGAAGUC against GPR156
Second: UAGUUGAAGAGGGCGUGGG against TAS1R3
The seed-corrected z-score of the first is lower: -0.243 for the first, -0.153 for the second.

First: AACGGAACCUGUGAGAUCC against LARS2
Second: UAACUGAAUGGCAUCCCGG against C6orf226
The seed-corrected z-score of the first is lower: -0.262 for the first, 0.21 for the second.

Going from UUGUAGUUCAGCUGGUUGU against SPATA2 to UCCUGGAGCAUAUCCGAGC against TMPRSS5, the seed-corrected z-score rises from -2.04 to 0.289.

First: UCAUUUAGCUUUACCACCC against AHCYL1
Second: UUGUAUUCCACAGAAGUAA against SLC25A41
The seed-corrected z-score of the first is lower: 0.0585 for the first, 0.115 for the second.

Going from UGUCGUAUCUCUCUUCAUC against TNNI3 to UUACUGCUGAAUACAGACU against HRASLS, the seed-corrected z-score falls from -0.115 to -2.09.

Compared with UAUGUCCCAAAUAUACACC against SLC36A3, UUCUUACUCCAAUAUCUCC against WWC2 is lower in seed-corrected z-score: 0.459 for the first, -0.0295 for the second.

Compared with UUUGAUGAAGGGUACGUGG against KIF11, UUCUCAAUGAUAUUAUGGG against SREBF2 is higher in seed-corrected z-score: -2.31 for the first, -0.569 for the second.

Going from AUCAUAGCAACAGUGCUGC against IGFL1 to UGAACAUUGAGUAACGAAC against ORAOV1, the seed-corrected z-score rises from -2.6 to 0.0373.

First: UCUGUUCUCGGUCAAAGAC against DCAF11
Second: UUUAGUUCCUGAUCGAAAG against ZNF800
The seed-corrected z-score of the first is lower: -0.91 for the first, 1.28 for the second.

With AUCUUUACGAGCUUCAGCC against FAM185BP the seed-corrected z-score was 1.55.
